Screening data: PubChem, National Center for Advancing Translational Sciences (NCATS)
In the library only some 5.8% were active in any assay of this set; here they are far more common.
RORgamma inh: inhibitors of mouse ROR gamma transcriptional activity; Potency, µM (top dose mostly 53.6 µM), actives largely listed as inhibitors; AID 2551; P51450; Drosophila S2 Gal4-RORgamma UAS-luciferase reporter, 20 h; 310,000 tested, 5.4% active; note: nearly all actives have a fitted effect of over 60% in size
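Luminescence from a UAS-regulated Photinus luciferase reporter in stably transfected Drosophila Schneider cells is measured; decreased signal marks ROR gamma inhibition. Fusion expression is induced by 700 uM copper sulfate for 20 hr.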
TRPV1 potentiator: potentiators of human vanilloid receptor 1 (TRPV1). 320,000 tested, 0.02% active. AID 540277. TRPV1-expressing cells, Fluo-8 calcium influx, capsaicin EC20 potentiation. Q8NER1. potentiation, % at 8.33 µM; in the data active = potentiation above about 80%; inconclusive = between about 30% and that limit
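Fluo-8 calcium influx in TRPV1-expressing cells, kinetic read (ex 480/em 520 nm). Compound added and read 3 min for agonist activity, followed by capsaicin at EC20 final and 2 min further read for enhancement.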
TRPV1 ag: activates the human vanilloid receptor TRPV1; AID 540275; activation, % at 8.33 µM; Q8NER1; 320,000 tested, 0.19% active; TRPV1-expressing cells, Fluo-8 calcium influx, agonist mode; in the data active = activation above about 80%; inconclusive = between about 30% and that limit
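Cells expressing TRPV1 were dye-loaded with Fluo-8 and read kinetically: 10 s baseline, 3 min after compound (agonist portion), then 2 min after EC20 capsaicin (allosteric enhancer portion). Calcium-bound dye fluorescence at 480/520 nm.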
uPA surface inh: cell surface uPA generation inhibition; cell surface uPA generation assay, qHTS; Potency, µM (titrated, usually from 38.3 µM), usual class: inhibitors; 330,000 tested, 0.31% active; active = well fitted inhibition curve with a large enough effect; inconclusive = small, poorly fitted or top-dose-only effect; inactive = no such curve, though single readings can be large or run the other way; tested in mouse RAW 264.7 cells; note: nearly all actives have a fitted effect of over 55% in size
Gal4-VP16 FLuc: Gal4-VP16 reporter inhibition counter-screen | Drosophila S2 Gal4-VP16 UAS-luciferase, luminescence, 20 h | Potency, µM (titrated, usually from 53.6 µM), actives largely listed as inhibitors | 310,000 tested, 3.5% active;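 note: Gal4-VP16 expression switched on by copper sulfate through the metallothionein promoter; nearly all actives have a fitted effect of over 50% in size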
Numbers stand for hits. Unless noted, calls come from the whole dose curve; as a rule, active = well fitted curve in the direction sought with a large enough effect; inconclusive = small, poorly fitted or top-dose-only effect, or another doubt; inactive = no such curve, though single readings can be large; an effect the other way counts as inactive or inconclusive.

How did COc1cc(NS(=O)(=O)c2ccc(N/C=C\C(=O)c3ccc(F)cc3)cc2)nc(OC)n1 do in these assays?
RORgamma inh: inactive; TRPV1 potentiator: inactive; TRPV1 ag: inactive; uPA surface inh: inactive; Gal4-VP16 FLuc: inactive

What do the screens show for `O=C(NC(=S)Nc1cccc(Cl)c1Cl)C1CC1`?
RORgamma inh: 2.5µM; TRPV1 potentiator: inactive; TRPV1 ag: inactive; uPA surface inh: inactive; Gal4-VP16 FLuc: 4.5µM

Results for CCS(=O)(=O)Nc1ccc(Cc2ccc(NS(=O)(=O)CC)cc2)cc1 ?
RORgamma inh: 1.3µM; TRPV1 potentiator: inactive; TRPV1 ag: inactive; Gal4-VP16 FLuc: inconclusive

Results for Cc1cc(=O)[nH]c(N=N/C(=N/Nc2ccccc2C)c2ccccc2)n1 ?
RORgamma inh: 2.5µM; TRPV1 potentiator: inactive; TRPV1 ag: inactive; uPA surface inh: inactive; Gal4-VP16 FLuc: 5µM

How did CC(C)CN(CC(C)C)C(=S)NC1CCCCC1 do in these assays?
RORgamma inh: 2.8µM; TRPV1 potentiator: inactive; TRPV1 ag: inactive; uPA surface inh: inactive; Gal4-VP16 FLuc: 7.1µM

Results for O=C(CSc1ccccn1)N/N=C/c1cc([N+](=O)[O-])ccc1O ?
RORgamma inh: 2µM; TRPV1 potentiator: inconclusive; TRPV1 ag: inactive; uPA surface inh: 3.5µM; Gal4-VP16 FLuc: 7.1µM

Results for Cc1ccccc1OCCCc1c(C)n[nH]c1C ?
RORgamma inh: 7.08µM; TRPV1 potentiator: inactive; TRPV1 ag: inconclusive; uPA surface inh: inactive; Gal4-VP16 FLuc: inactive

Results for Cc1cc(OCCCn2ccnc2)ccc1C(C)C ?
RORgamma inh: inactive; TRPV1 potentiator: inactive; TRPV1 ag: inactive; uPA surface inh: inactive; Gal4-VP16 FLuc: inconclusive

How did COc1ccc(NC(=O)Nc2cccc(C(F)(F)F)c2)cn1 do in these assays?
RORgamma inh: inactive; TRPV1 potentiator: inactive; TRPV1 ag: inactive; uPA surface inh: inactive; Gal4-VP16 FLuc: inactive

Results for CC(/C=N/Nc1ccc2nncn2n1)=C\c1ccccc1 ?
RORgamma inh: inactive; TRPV1 potentiator: inactive; TRPV1 ag: inactive; uPA surface inh: inactive; Gal4-VP16 FLuc: inactive

What do the screens show for `O=C(CN1CCN(c2ccccc2F)CC1)NCc1ccc(Cl)cc1`?
RORgamma inh: inactive; TRPV1 potentiator: inactive; TRPV1 ag: inconclusive; uPA surface inh: inactive; Gal4-VP16 FLuc: inactive

How did CC(NC(=O)COC(=O)Cc1cccs1)c1ccc(F)cc1 (configuration not stated) do in these assays?
uPA surface inh: inactive

What do the screens show for `O=C(NC1CCCCC1)C(c1cccnc1)N(C(=O)CCl)c1cccc(Cl)c1` (configuration not stated)?
RORgamma inh: 12.6µM; TRPV1 potentiator: inactive; TRPV1 ag: inactive; uPA surface inh: inactive; Gal4-VP16 FLuc: inconclusive

What do the screens show for `Cc1cc(C)n(-c2nc(NCC(C)O)c3c4c(sc3n2)COC(C)(C)C4)n1` (configuration not stated)?
RORgamma inh: 3.2µM; TRPV1 potentiator: inactive; TRPV1 ag: inactive; Gal4-VP16 FLuc: 10µM

What do the screens show for `Cc1cccc(NNC(N)=S)c1`?
RORgamma inh: inconclusive; TRPV1 potentiator: inactive; TRPV1 ag: inactive; uPA surface inh: inactive; Gal4-VP16 FLuc: 10µM

How did COc1ccc(-c2nn(-c3ccccc3)cc2/C=N/n2cnnc2)cc1OC do in these assays?
RORgamma inh: inactive; TRPV1 potentiator: inactive; TRPV1 ag: inactive; uPA surface inh: inactive; Gal4-VP16 FLuc: inactive

Results for O=C(CCCn1c(=S)[nH]c2cc3c(cc2c1=O)OCO3)N1CCc2ccccc2C1 ?
RORgamma inh: 13µM; TRPV1 potentiator: inactive; TRPV1 ag: inactive; uPA surface inh: inactive; Gal4-VP16 FLuc: inconclusive

What do the screens show for `Cc1ccc([N+](=O)[O-])cc1NC(=S)NC(=O)C(C)(C)C`?
RORgamma inh: inconclusive; TRPV1 potentiator: inconclusive; TRPV1 ag: inactive; uPA surface inh: inactive; Gal4-VP16 FLuc: inactive

Results for O=C(N/N=C/c1cc(Br)c(O)c(Br)c1O)c1ccc2c(c1)OCCO2 ?
RORgamma inh: 4.47µM; TRPV1 potentiator: inactive; TRPV1 ag: inactive; uPA surface inh: inactive; Gal4-VP16 FLuc: 3.16µM

Results for CN(C)S(=O)(=O)c1cccc(NC(=S)N(CCC#N)Cc2cccnc2)c1 ?
RORgamma inh: inactive; TRPV1 potentiator: inactive; TRPV1 ag: inactive; uPA surface inh: inactive; Gal4-VP16 FLuc: inactive

How did Cc1cccc(N2N=C(C(=O)N3CC(=O)Nc4ccccc43)CCC2=O)c1 do in these assays?
RORgamma inh: inactive; TRPV1 potentiator: inactive; TRPV1 ag: inactive; uPA surface inh: inactive; Gal4-VP16 FLuc: inactive
